Experimental data as given in PMC4242493, “Sequence specificity incompletely defines the genome-wide occupancy of Myc”.
Over roughly 33,000 sequences, “normalized occupancy” has its median near 0.075; the highest 2% begin near 0.095. For the sample, the highest values were picked, then their nearest neighbours and some sequences at random.

Target: MaxL homodimer (Homo sapiens, UniProt P61244 1-160)
Assay: universal protein-binding microarray (PBM); PBS-based mixture, 10 nM His-tagged protein dimer, 2% milk, 200 ng/uL BSA, 50 ng/uL salmon testes DNA, 0.02% TX-100; detection with Alexa 488 anti-His antibody;; high values mean tight binding
Settings: protein: recombinant; tags: C-terminal His-tag (pET21a); chain copies: 2; dsDNA, one strand shown
Outline: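 Each 8-mer received a fluorescence intensity from GenePix 4400A scans of Agilent 4 x 44 K 'all 10-mer' universal arrays. Those arrays had been incubated with His-tagged protein dimer at 10 nM, and the bound protein was marked with a fluorophore-conjugated anti-His antibody at 10 ng/μL. Binding occupancy is the intensity scaled to that of the highest-ranked sequence word.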

Chain of MaxL homodimer (P61244 whole entry): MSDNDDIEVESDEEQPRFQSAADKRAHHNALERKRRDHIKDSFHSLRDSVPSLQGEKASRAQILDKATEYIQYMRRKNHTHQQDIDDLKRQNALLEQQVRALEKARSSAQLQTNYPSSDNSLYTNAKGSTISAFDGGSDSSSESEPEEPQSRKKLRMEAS

Sequence | binding signal [normalized occupancy]
CCTGCTGA | 0.0756
GACGCATC | 0.077
CCACGGGA | 0.0794
CTCCACCA | 0.075
AATTACGG | 0.0744
CCCACGGC | 0.0782
ATGTGGAA | 0.0936
CGTCACGA | 0.0766
CTAGAAGA | 0.0731
CATGTCTC | 0.0933
ACGTGCCT | 0.0959
CATGCCAA | 0.0927
GCAGCACA | 0.0778
CTCGTGCC | 0.0909
GAGCTATA | 0.0729
CATCTTCA | 0.0786
GTTGAAGA | 0.082
GTCGCGCA | 0.0729
ACACGTTC | 0.102
AAATGTGG | 0.088
GGAATCCC | 0.0772
GCATGGAC | 0.0979
CTTTCCAA | 0.0733
ACTCGTCA | 0.0793
AACGTTGT | 0.0817
CTACTTGA | 0.0752

Sequence | binding signal [normalized occupancy]
CATGCTGG | 0.125
ATTCTACC | 0.0801
GCGACTCA | 0.0767
CCCCATGC | 0.107
TATGAGGA | 0.0851
AAACGTTT | 0.0755
ACATGGGT | 0.1
AATTAGTG | 0.0813
CTCGTGAC | 0.104
GGAGAGAC | 0.0742
TGATAGAA | 0.0854
AGGTGGAA | 0.0722
CCTAGTGC | 0.0733
GTGACCCA | 0.0762
CTGCATGA | 0.083
CCATGACC | 0.0831
ACCCAAAG | 0.072
CTGCATGC | 0.1
GACATGTA | 0.0884
CCGCATGC | 0.128
ATTGTCTG | 0.0774
GACGCTGC | 0.0724
GATCATGA | 0.0863
AAGGTGCC | 0.0753
CCATATGG | 0.123
GATGTACA | 0.0827

Sequence | binding signal [normalized occupancy]
CACATACG | 0.0784
AGCGCGTC | 0.0772
AACCTACT | 0.074
GGCATTTA | 0.0801
CTGCACGA | 0.0824
ACTGCGGA | 0.0741
CATGCCAG | 0.0874
ACAACGTG | 0.149
CCGTGCCC | 0.0733
AGACGTTC | 0.0744
ACTTGTGC | 0.0751
AATCACGC | 0.0974
GATCCGCA | 0.0769
AACACGGT | 0.0777
ACGCGCGT | 0.0896
CCACATAG | 0.0803
ACACGGCC | 0.0719
ATGACGTG | 0.0885
TACATGTA | 0.0978
GACGTGTA | 0.0816
AATGCTCA | 0.0829
GATGTGGA | 0.0847
GAAGTTAC | 0.0721
ACCCACAT | 0.0932
TCACCTGA | 0.0809
GTTAACCA | 0.0793

Sequence | binding signal [normalized occupancy]
AAGGTGCT | 0.0733
ACGTGGAA | 0.108
CACGAGAC | 0.1
ACCACCTA | 0.082
ATGTGGTG | 0.0894
ACGTGAGG | 0.0969
GTTGAGAA | 0.076
ATGGCATA | 0.085
ATACGTTC | 0.0794
ACTTGGGG | 0.0791
GCACCTGC | 0.0846
ACAGCGAG | 0.0728
AACCACGA | 0.0902
CACGCGCG | 0.133
ATTGGGGC | 0.0771
ATGTGTCA | 0.101
AATGTGCG | 0.0957
CTTTGACC | 0.0868
ACTTGTAC | 0.0751
AAGCGTGA | 0.0961
ACCTAAGT | 0.0745
ATTCCATC | 0.0772
AAACATCC | 0.0762
GATGAAAC | 0.0811
AAGTATAG | 0.0813
ACGCACGT | 0.0986

Sequence | binding signal [normalized occupancy]
AAGACTAT | 0.0779
GAGGGGAA | 0.0755
ACGCACAT | 0.0968
CGTGTGGA | 0.0865
AAACACGA | 0.0848
CATCTCTA | 0.0817
AACACGCA | 0.0915
CGCGTGGA | 0.147
GGGTGGTA | 0.0821
AGTGCCTC | 0.0729
ATGGGTAG | 0.0856
GGAGTGCA | 0.0787
ACGACGTC | 0.0746
CCACACAC | 0.0837
CGCACGCC | 0.0878
CCGCGTAA | 0.0729
CAGCATCC | 0.0746
CGTGCGCA | 0.0967
AACAAGAA | 0.0753
AGTTTTAT | 0.0775
ACATGTGC | 0.197
ACGTTGAC | 0.0793
CATTGGCG | 0.0762
ACACCACG | 0.0983
CCACGGAC | 0.0742
AGATGTAC | 0.0766

Sequence | binding signal [normalized occupancy]
CTAATGTA | 0.078
ATATCTCC | 0.0807
ACAGGGAG | 0.0726
CGAGCGCA | 0.0729
CACGAGGG | 0.134
AGGTGCTC | 0.0817
GTACGGGA | 0.0747
TCATGGGA | 0.0807
CCGTGGCA | 0.077
GGCGCACA | 0.0793
CGTGCTGA | 0.095
ATGATTGG | 0.0808
CGCGTGCA | 0.134
CCACGCGC | 0.157
CACGAGAA | 0.0893
ACATGTCG | 0.1
CATGAGTC | 0.091
ATCACGCA | 0.0877
ACATGCAT | 0.105
AAAGGACT | 0.076
ACATGGAT | 0.101
GAGACCCA | 0.0745
CTCATGCC | 0.0954
GCATGTGA | 0.157
CGACCTCG | 0.0723
AATGTGTA | 0.0864

Sequence | binding signal [normalized occupancy]
CAGCACAC | 0.0857
ACGTGAGC | 0.107
GCATGTCA | 0.0972
CTGTCGTA | 0.0747
GCATAAAA | 0.0781
CGTGTTAA | 0.0819
AAGTGTAT | 0.0806
GATCACGA | 0.0786
AGGTGCAC | 0.0767
ATGAGCCC | 0.0757
GCCATGAC | 0.0739
GGGCTGTA | 0.0762
AAGCATGC | 0.118
CTCCACGC | 0.101
CACGCGGA | 0.15
AGGTGATC | 0.0832
ACTAAGAC | 0.0733
AACCCATT | 0.0783
ATCATGTC | 0.0895
ACGCGTAG | 0.0796
